Measurements published in the supplement of paper PMC3334620.
Over roughly 33,000 sequences, “E-score (-0.5 to 0.5)” has its median near -0.01; the highest 2% begin near 0.26. What follows is part of a selection rich in the highest values, with near analogues and random picks from the rest.

target: Ste12 (UniProt P13574); assay: PBM E-score (8-mer binding enrichment) (E-score (-0.5 to 0.5)); higher = stronger / more preferred TF binding; conditions: protein concentration: 200 nM; construct: GST-DNA-binding domain
Procedure, shortened: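 Masliner-normalised scans of fluorescent anti-GST signal were the basis for scoring. That signal came from GST-tagged yeast transcription factors applied at about 100-200 nM to double-stranded universal all-10-mer Agilent arrays on fresh or once-stripped slides. Each ungapped eight-base word, pooled with its reverse complement, received an E-score from the Universal PBM Analysis Suite.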

Chain of UniProt P13574 (P13574 whole entry, the tested form may be a part): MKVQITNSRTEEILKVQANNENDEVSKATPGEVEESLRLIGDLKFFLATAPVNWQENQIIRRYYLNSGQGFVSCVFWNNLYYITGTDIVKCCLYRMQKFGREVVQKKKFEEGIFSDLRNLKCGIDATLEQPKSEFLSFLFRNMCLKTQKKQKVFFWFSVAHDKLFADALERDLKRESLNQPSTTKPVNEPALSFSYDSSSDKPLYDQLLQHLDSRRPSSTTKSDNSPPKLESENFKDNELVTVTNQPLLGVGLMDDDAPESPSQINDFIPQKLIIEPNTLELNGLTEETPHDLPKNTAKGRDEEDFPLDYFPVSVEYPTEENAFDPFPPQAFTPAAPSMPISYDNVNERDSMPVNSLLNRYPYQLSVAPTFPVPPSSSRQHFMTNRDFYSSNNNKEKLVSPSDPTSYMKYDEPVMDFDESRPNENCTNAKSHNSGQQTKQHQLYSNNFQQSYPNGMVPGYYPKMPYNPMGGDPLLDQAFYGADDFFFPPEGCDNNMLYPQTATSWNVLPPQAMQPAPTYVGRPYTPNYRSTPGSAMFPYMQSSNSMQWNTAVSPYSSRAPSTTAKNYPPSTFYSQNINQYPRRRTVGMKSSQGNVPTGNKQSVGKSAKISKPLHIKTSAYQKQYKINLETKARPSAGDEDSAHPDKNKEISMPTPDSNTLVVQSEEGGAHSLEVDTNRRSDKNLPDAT

| Sequence | PBM E-score |
| --- | --- |
| TAAGCTCA | -0.18 |
| GATGGAAA | 0.0433 |
| ACAGCCAG | -0.178 |
| GATTCATA | 0.00383 |
| TACGCAAA | -0.0817 |
| AATATTAT | 0.24 |
| TCGAAACA | 0.395 |
| GATAAAAA | 0.277 |
| CCTGGCTA | -0.217 |
| AAACGATT | 0.165 |
| ATTGTTAC | 0.297 |
| CACCATAA | 0.136 |
| GTTCACCA | -0.0697 |
| GCATTTAA | 0.12 |
| AATGCTAG | -0.181 |
| AACTGAAC | 0.0813 |
| CATATATA | 0.283 |
| ACTGAGCC | -0.00502 |
| CGTCACCC | 0.0725 |
| AATAGCAA | 0.00204 |
| CAGGGTTC | -0.0459 |
| ACCTATGA | -0.21 |
| CAGTTTCG | 0.181 |
| AGGATGAA | 0.128 |
| ACCTACCT | 0.0101 |

| Sequence | PBM E-score |
| --- | --- |
| AGCGCTAC | -0.0647 |
| CCGTTTGA | 0.056 |
| CGCCATAA | -0.108 |
| AATTTCCG | 0.211 |
| AAATAATA | 0.257 |
| CCATGAAA | 0.252 |
| GAGGGGAA | 0.0394 |
| ATTTTCCG | 0.318 |
| CGTTAGGA | 0.0933 |
| AATTTATC | 0.281 |
| CTTTATAA | 0.153 |
| AATTTAAC | 0.208 |
| AAGACATG | -0.137 |
| GGTAACCA | -0.12 |
| AAATATTA | 0.352 |
| ACGAAACG | 0.31 |
| GAATTAAA | 0.287 |
| CTTTTAAA | 0.255 |
| AATAAGAT | 0.00235 |
| GCTTACTA | 0.00559 |
| CGCAAACA | 0.053 |
| GCCCCGCA | -0.112 |
| AATAGGGT | 0.148 |
| AAAAAATC | 0.363 |
| ATTTATAA | 0.267 |

| Sequence | PBM E-score |
| --- | --- |
| CTCGTGAC | 0.0961 |
| GTGTAACA | 0.319 |
| AAATCTAC | 0.151 |
| ATGAATGG | 0.33 |
| ACGTTTGG | 0.127 |
| GTCGAAGA | -0.0112 |
| ATGCTCCA | 0.0506 |
| TAATTAAA | 0.173 |
| AACCATCT | 0.0768 |
| AGTTGAGC | -0.152 |
| ATGAAAAC | 0.349 |
| CAGAATAC | 0.0945 |
| TTAACTAA | 0.221 |
| TGGCCAAA | 0.0505 |
| AATTAAAG | 0.103 |
| AGGTTTCG | 0.144 |
| AGAACTGG | -0.0181 |
| ACGTTGAT | 0.0985 |
| GAATTTCA | -0.0538 |
| CACTCCCA | 0.0996 |
| GTTTTCCA | 0.093 |
| CATGAGCG | -0.0776 |
| CCATCTCA | -0.0464 |
| AAAACACA | 0.198 |
| AGTTTTAT | 0.275 |

| Sequence | PBM E-score |
| --- | --- |
| ACTGAGCA | -0.119 |
| ATAACAGA | 0.115 |
| CTTTTACA | 0.269 |
| AGAAACAT | 0.32 |
| ATATACAT | 0.00017 |
| ACATAAAA | 0.17 |
| TACCTACA | -0.0205 |
| ACCCTCCC | 0.378 |
| TATTAATA | 0.336 |
| CCTTTTCA | -0.0167 |
| ACTATAAT | 0.274 |
| CGGCATAA | -0.0029 |
| AATGTAAA | 0.269 |
| TGGTGAAA | 0.277 |
| GCGGGAAA | 0.121 |
| GGGTTTTA | 0.217 |
| GATGGTAA | 0.0297 |
| ATCTCTCG | -0.0464 |
| GGTTTCAA | 0.416 |
| AAAACCTT | 0.142 |
| ACCGTCTG | -0.00201 |
| AAACATAT | 0.273 |
| CCGTCGCA | 0.176 |
| AATTAATG | 0.232 |
| CCATTTCG | -0.219 |

| Sequence | PBM E-score |
| --- | --- |
| CATGTTGC | -0.0677 |
| TAATGAGA | 0.168 |
| TCGGAAAA | 0.275 |
| ATGTTTGC | 0.0377 |
| AATTTTTG | 0.321 |
| CGAAGACG | -0.13 |
| AAAATTTG | 0.0212 |
| CGAGACAA | 0.0198 |
| GAAACGCA | 0.323 |
| ACATACAC | 0.0702 |
| CCAAACCA | 0.0357 |
| ATTATCCC | 0.0652 |
| AACTATCA | 0.262 |
| ATACATAA | 0.21 |
| CGCCGTCA | 0.0459 |
| AAATAGAT | 0.275 |
| CTGAAACA | 0.495 |
| CGGAGAAG | -0.00086 |
| AGCTGCGC | -0.177 |
| CTGAGTCA | 0.0791 |
| ATCCGATC | 0.162 |
| AGGTTTCC | -0.0692 |
| TAAACGCA | -0.0738 |
| TCCCGCCA | 0.101 |
| CAAACACC | 0.121 |

| Sequence | PBM E-score |
| --- | --- |
| CAGAAACA | 0.156 |
| GCCAACTA | -0.196 |
| ACTGCGAT | -0.072 |
| GCCGCCCC | 0.307 |
| CACGGCAC | -0.113 |
| GAGTGAAA | 0.204 |
| ATTTAAAA | 0.314 |
| GCCTCCCA | -0.104 |
| ACGGAAAA | 0.177 |
| AGTATCAA | 0.217 |
| AGTATATC | -0.0122 |
| AAATGATA | 0.292 |
| ACCATAAG | -0.16 |
| ATGAAATC | 0.185 |
| GAAACAAA | 0.345 |
| CACCATGA | 0.0412 |
| CCGGCTCC | -0.0246 |
| AAATTGTT | 0.186 |
| AGCGACAC | 0.0304 |
| ATGGATTC | 0.186 |
| ACGTTTAA | 0.0563 |
| TAAATAAA | 0.228 |
| ATCCCCTC | 0.303 |
| AACAAATA | 0.341 |
| CCCAAAGA | 0.18 |

| Sequence | PBM E-score |
| --- | --- |
| CAACAGCA | 0.021 |
| CTCACTAC | 0.00581 |
| AAAGTGCG | 0.0163 |
| TATTGAAA | 0.304 |
| CTCTTTAA | -0.122 |
| AATCTAGG | 0.0839 |
| AGTTTGCG | 0.122 |
| CTGACTAC | -0.129 |
| TGCATACA | -0.139 |
| CCATCCCC | 0.0914 |
| ATTGCCCC | 0.0929 |
| GACCGATA | -0.00126 |
| AATGGGGT | -0.0055 |
| AGCGACTA | -0.043 |
| ATGTCTCG | -0.114 |
| CTTAATAA | 0.232 |
| AGCGTTTC | 0.294 |
| GAGATGGA | -0.167 |
| AAACCGCG | 0.287 |
| CAAACCCG | 0.0369 |
| ACCGCACC | 0.0603 |
| CTGTGAAC | -0.0759 |
| CGCCTAGA | -0.0727 |
| AGCCTCTC | -0.234 |
| ATGTCTGG | 0.0356 |
